Assay outcomes (PubChem)
PLK1 PBD block: qHTS for Inhibitors of PLK1-PDB (polo-like kinase 1 - polo-box domain): Primary Screen; Plk1 PBD binding of FITC phosphopeptide, fluorescence polarization; Potency, µM, for inactives: max response, negative = inhibition, hits mostly inhibitors; 360,000 compounds, 2.8% hits; note: potency is the fitted concentration of half-maximal effect; series mostly up to about 57 µM; % is set by controls: 0 for no effect and ±100 for the full control effect; nearly all actives have a fitted effect of over 65% in size
Target sequence (P53350 whole entry, looked up, the tested form may be a part): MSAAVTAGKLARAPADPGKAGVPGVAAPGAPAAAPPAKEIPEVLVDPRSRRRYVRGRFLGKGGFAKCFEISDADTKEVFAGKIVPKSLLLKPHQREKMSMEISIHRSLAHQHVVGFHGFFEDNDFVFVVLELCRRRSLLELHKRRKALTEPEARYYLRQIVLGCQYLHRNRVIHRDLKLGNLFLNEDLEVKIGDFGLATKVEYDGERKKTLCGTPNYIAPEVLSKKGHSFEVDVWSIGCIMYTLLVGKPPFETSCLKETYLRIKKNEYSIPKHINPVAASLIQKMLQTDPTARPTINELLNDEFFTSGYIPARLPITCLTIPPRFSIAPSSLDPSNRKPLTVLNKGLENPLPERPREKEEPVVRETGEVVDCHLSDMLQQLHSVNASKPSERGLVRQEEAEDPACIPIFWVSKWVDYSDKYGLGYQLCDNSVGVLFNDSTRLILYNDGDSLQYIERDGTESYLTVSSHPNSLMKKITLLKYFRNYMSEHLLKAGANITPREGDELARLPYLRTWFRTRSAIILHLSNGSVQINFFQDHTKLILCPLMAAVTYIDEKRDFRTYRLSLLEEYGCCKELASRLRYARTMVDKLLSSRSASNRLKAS
BAZ2B inh: qHTS Assay for Inhibitors of BAZ2B | Bromodomain adjacent to zinc finger domain protein 2B (Homo sapiens), Q9UIF8 | AlphaScreen BAZ2B-H3K14Ac peptide displacement | Potency, µM (titrated, usually from 114 µM), for inactives: at the highest dose activity change, negative = inhibition, usual class: inhibitors | 360,000 compounds, 4.4% hits | AID 504333, 2011; note: potency is the fitted concentration of half-maximal effect; % is set by controls: 0 for no effect and ±100 for the full control effect; nearly all actives have a fitted effect of over 60% in size
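BAZ2B 50 nM plus b-H3(5-23)K14Ac 50 nM, PBS pH 7.4/0.01% Tween-20, 30 min RT; compound added (max 110 uM), 30 min RT; streptavidin donor/Ni-chelate acceptor beads 10 ug/mL final, 20 min dark; AlphaScreen read.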
KAT2A inh: qHTS Assay for Inhibitors of GCN5L2. Histone acetyltransferase KAT2A (Homo sapiens), Q92830. GCN5L2 HAT assay, ThioGlo1 CoA-SH fluorescence. Potency, µM (top dose mostly 58.9 µM), for the others: at the top dose activity change, negative = inhibition, most hits filed as inhibitors. 390,000 compounds, 0.21% hits; note: potency is the fitted concentration of half-maximal effect; % is set by controls: 0 for no effect and ±100 for the full control effect
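Preincubate 20nM GCN5L2 with compound 15 min, RT → add 50uM ThioGlo1 + 75uM H3(1-25) + 70uM acetyl-CoA → read fluorescence 0 and 20 min. Primary qHTS; fluorescent artifacts likely.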
JMJD2A Tudor: qHTS Assay for Inhibitors of JMJD2A-Tudor Domain. 390,000 compounds, 4.4% hits. Lysine-specific demethylase 4A (Homo sapiens), O75164. Potency, µM (titrated, usually from 114 µM), for inactives: top-dose activity change, negative = inhibition, actives largely listed as inhibitors. AlphaScreen JMJD2A-Tudor / H3K4me3 peptide binding; note: potency is the fitted concentration of half-maximal effect; % is set by controls: 0 for no effect and ±100 for the full control effect; nearly all actives have a fitted effect of over 50% in size
PI5P4K alpha inh: qHTS for Inhibitors of phosphatidylinositol 5-phosphate 4-kinase (PI5P4K) | PI5P4Kalpha enzyme, ADP-Glo luminescence, 60 min; stronger effect = lower value | 330,000 compounds, 1.2% hits | max response, % | Phosphatidylinositol 5-phosphate 4-kinase type-2 alpha (Homo sapiens), P48426 | AID 652105, 2013; active = max response of -50% or lower; inconclusive = between -30% and -50%; inactive = -30% or higher; note: value at the top dose of about 77 µM; % is set by controls: 0 for no effect and ±100 for the full control effect
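Quantitative HTS of the MLSMR library against PI5P4Kalpha with substrate. ATP added last at 5 microM final; room temperature, 60 minutes. Remaining ATP depleted, ADP converted and read as luminescence.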
HP1b binding inh: HTS for Inhibitors of HP1-beta Chromodomain Interactions with Methylated Histone Tails | AlphaScreen HP1-beta / biotin-H3K9me3 peptide binding | Potency, µM (top dose mostly 114 µM), for inactives: at the highest dose activity change, negative = inhibition, most hits filed as inhibitors | 390,000 compounds, 0.56% hits | AID 540317, 2011; note: potency is the fitted concentration of half-maximal effect; nearly all actives have a fitted effect of over 70% in size
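HP1-beta protein (50 nM final) preincubated 30 min at room temperature with biotinylated H3(1-18)K9me3 peptide (50 nM) in PBS pH 7.4, 0.01% Tween-20, then compound added for 30 min. AlphaScreen streptavidin donor/nickel chelate acceptor beads (10 ug/mL final), 30 min dark, luminescence read.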
ADP-Glo counter: qHTS for Inhibitors of PI5P4K: ADP-Glo counter assay; shares compounds with PI5P4K alpha inh; ADP-Glo detection counter-screen, luciferase luminescence, no enzyme; Potency, µM (doses to about 76.9 µM), for inactives: at the top dose activity change, negative = inhibition, hits mostly inhibitors; 1,100 tested, under 10 active
* marks the source's active call; other numbers are inactive results; u = inconclusive; x = not tested or not shown; [ ] = remark or other dose. This is a sample that favours compounds with a hit; in the whole collection about 7% have one here. Unless noted, calls come from the whole dose curve; as a rule, active = well fitted curve in the direction sought with a large enough effect; inconclusive = small, poorly fitted or top-dose-only effect, or another doubt; inactive = no such curve, though single readings can be large; an effect the other way counts as inactive or inconclusive.

SMILES | PLK1 PBD block | BAZ2B inh | KAT2A inh | JMJD2A Tudor | PI5P4K alpha inh | HP1b binding inh | ADP-Glo counter
Cc1ccc(CNc2nc(NCc3ccccc3)nc3ccsc23)c(C)c1 | -1.8% | x | x | x | x | x | -2.2%
CN1OC[C@@H]2CN(Cc3ccc(Cl)cc3)[C@H](c3ccc(N4CCCCC4)cc3)C[C@@H]21 | -3.5% | x | x | x | 19.5 | x | x
COC(=O)Nc1ccc(S(=O)(=O)N2CCC(C(=O)N3CCC(C)CC3)CC2)cc1 | 9.47µM* | -7.6% | -1.9% | 11.2µM* | -80.0* | -3.5% | 0.1%
Cc1c(C(=O)N2CCCCC2)c(S(=O)(=O)N2c3ccccc3CC2C)c(C)n1C (centres undefined) | u | -29.2% | -4.0% | -32.9% | -1.9 | -5.1% | x
Cc1ccc(OCC(=O)N/N=C/c2cccn2C)cc1C | -4.5% | -32.6% | -3.8% | u | 7.6 | 2.1% | x
CN1CCN(CCNC(=O)Cn2c(=O)c3cccn3c3ccc(F)cc32)CC1 | -14.4% | -14.1% | -17.1% | -3.3% | 4.5 | 41.8% | x
CCOc1cc2[nH]c(=S)n(Cc3ccc(C(=O)NCCCOC)cc3)c(=O)c2cc1OCC | 2.9% | -2.9% | -2.9% | -2.8% | 9.9 | 55.8% | x
COc1cc(C)ccc1OCCCOc1ccccc1Br | -0.7% | 51.0% | -6.9% | -13.1% | 0.5 | 68.4% | x
CCOC(=O)c1c(C)oc2ncnc(N3CCN(c4ccccc4)CC3)c12 | x | -13.6%[57.1 µM] | 20.8% | -29.8% | x | -5.7% | x
CNC(=S)N(Cc1ccco1)Cc1cc2cc3c(cc2[nH]c1=O)OCCO3 | 26.7µM* | -25.8% | -1.0% | -27.7% | -56.7* | -10.3% | 1.0%
O=C(COC(=O)c1cccc(S(=O)(=O)N2CCc3ccccc32)c1)NCc1ccco1 | -13.0% | -16.8% | -12.7% | -5.8% | 4.7 | -5.8% | x
CC1c2cc3c(cc2CCN1C(=O)c1cccc(Cl)c1)OCCCO3 (centres undefined) | 0.3% | -8.5% | 0.1% | 19.5% | -2.7 | 50.5% | x
O=C1C=C(c2ccc(F)c(Cl)c2)C[C@@H](c2ccc(F)cc2)C1 | -2.9% | 11.0% | -3.3% | 14.5% | 15.7 | 68.7% | x
O=C(c1ccc([N+](=O)[O-])cc1)N1c2ncnn2C2(CCCCC2)[C@@H]2CCCC[C@@H]21 | x | -34.7% | 1.4% | -15.2% | x | 9.2% | x
c1ccc(Cc2nnc3sc(-c4ccco4)nn23)cc1 | 21.2µM* | u | -10.6% | u | -50.7* | u | 2.5%
COc1cc2nc(COc3ccccc3[N+](=O)[O-])oc(=O)c2cc1OC | -21.9% | -6.0% | -0.2% | -23.2% | -57.4* | u | 1.6%
O=C(c1ccco1)N1CCN(C(=O)c2ccc(-c3ccc([N+](=O)[O-])cc3)o2)CC1 | -20.9% | x | u | 39.8µM* | -74.3* | -32.9% | 2.6%
Cc1ccc2cc(CCl)c(Cl)nc2c1 | -18.1% | u | -10.5% | 4.3% | -79.2* | 35.9% | -0.5%
O=C(CN1CCSC1=O)N1CCN(S(=O)(=O)c2ccc(F)cc2)CC1 | -7.7% | 7.2% | -4.9% | -6.9% | -6.3 | 5.9% | x
Cc1ccc(N=Nc2c(O)c3ccccc3[nH]c2=O)c(S(=O)(=O)N(C)C)c1 | x | -16.1% | 0.7% | x | x | x | x
O=C(c1ccc(-c2ccc([N+](=O)[O-])cc2)o1)N1CCN(S(=O)(=O)c2cccs2)CC1 | 0.1% | -1.8% | -9.7% | -14.2% | -51.3* | 20.2% | -9.1%
Cc1cc(C)c(C)c(S(=O)(=O)N[C@@H](C)C(=O)OCc2cc(=O)n3cc(Br)ccc3n2)c1C | -16.6% | 50.1µM* | -4.4% | -25.7% | -52.3* | 17.1% | -2.3%
COc1ccccc1CNc1nc(NCc2ccc3occc3c2)c2sccc2n1 | 4.1% | x | x | x | x | x | 1.0%
